# Results filed as inconclusive are left out. A call without a number means that no potency is given here. Active and inactive are the calls of the source. Calls follow the shape of the dose curve; as a rule, active = well fitted inhibition curve with a large enough effect; inconclusive = small, poorly fitted or top-dose-only effect; inactive = flat fitted curve, though single readings scatter.
# How the values were obtained:
# Assay in all cases: qHTS profiling for inhibitors of Plasmodium falciparum proliferation (AID 504749); also: nearly all actives have a fitted effect of over 60% in size
# Details in all cases: P. falciparum in erythrocytes, SYBR Green DNA, 72 h; series mostly up to 28.7 µM
# CP217 = tested on: CP217
# Summary of the method: (§1)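 Three-day growth assay of blood-stage parasites in erythrocytes (0.3% parasitemia, 2.5% hematocrit) at 37 C, 5% CO2, quantified by SYBR Green DNA staining after overnight detergent lysis.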
# CP237 = tested on: CP237
# Summary of the method: as §1
# CP247 = tested on: CP247
# Summary of the method: as §1
# CP250 = tested on: CP250
# Summary of the method: as §1
# CP252 = tested on: CP252
# Summary of the method: as §1
# CP260 = tested on: CP260
# Summary of the method: as §1
# CP262 = tested on: CP262
# Summary of the method: as §1
# CP265 = tested on: CP265
# Summary of the method: as §1
# CP266 = tested on: CP266
# Summary of the method: as §1
# CP315 = tested on: CP315
# Summary of the method: as §1
# CP325 = tested on: CP325
# Summary of the method: as §1
# CP238 = tested on: CP238
# Summary of the method: as §1
# CP256 = tested on: CP256
# Summary of the method: as §1
# CP268 = tested on: CP268
# Summary of the method: as §1
# CP269 = tested on: CP269
# Summary of the method: as §1
# CP286 = tested on: CP286
# Summary of the method: as §1
# CP291 = tested on: CP291
# Summary of the method: as §1
# CP305 = tested on: CP305
# Summary of the method: as §1
# CP297 = tested on: CP297
# Summary of the method: as §1
# CP215 = tested on: CP215
# Summary of the method: as §1
# Potency is read from the fitted curve at half-maximal effect.
SMILES,Potency (CP217),Potency (CP237),Potency (CP247),Potency (CP250),Potency (CP252),Potency (CP260),Potency (CP262),Potency (CP265),Potency (CP266),Potency (CP315),Potency (CP325),Potency (CP238),Potency (CP256),Potency (CP268),Potency (CP269),Potency (CP286),Potency (CP291),Potency (CP305),Potency (CP297),Potency (CP215)
CN(C)CCC=C1c2ccccc2C=Cc2ccccc21,inactive,inactive,inactive,inactive,inactive,inactive,inactive,inactive,inactive,inactive,inactive,,,,,,,,,
CN(CCOc1ccc(NS(C)(=O)=O)cc1)CCc1ccc(NS(C)(=O)=O)cc1,inactive,inactive,inactive,inactive,inactive,inactive,inactive,inactive,inactive,inactive,inactive,inactive,inactive,inactive,inactive,inactive,inactive,inactive,,
COc1ccc(CCN(C)CCCC(C#N)(c2ccc(OC)c(OC)c2)C(C)C)cc1OC (configuration not stated),inactive,,inactive,inactive,inactive,,inactive,inactive,,,inactive,inactive,inactive,inactive,,inactive,,,inactive,
CCCCc1oc2ccccc2c1C(=O)c1cc(I)c(OCCN(CC)CC)c(I)c1,5.62 µM (active),7.08 µM (active),8.91 µM (active),7.94 µM (active),11.2 µM (active),3.98 µM (active),,7.08 µM (active),inactive,inactive,,7.94 µM (active),12.6 µM (active),,,11.2 µM (active),,,,15.1 µM (active)
NC12CC3CC(CC(C3)C1)C2,inactive,,inactive,inactive,inactive,inactive,inactive,inactive,inactive,inactive,inactive,inactive,,inactive,inactive,inactive,inactive,inactive,,inactive
Cc1ccc(-c2cc(C(F)(F)F)nn2-c2ccc(S(N)(=O)=O)cc2)cc1,,,,,,,,,,,,inactive,,,,8.91 µM (active),,,,13.5 µM (active)
COc1cc2c(c(OC)c1OC)-c1ccc(OC)c(=O)cc1[C@@H](NC(C)=O)CC2,inactive,inactive,inactive,inactive,inactive,inactive,inactive,inactive,inactive,inactive,inactive,inactive,inactive,inactive,inactive,inactive,inactive,inactive,inactive,
CC12CC3CC(C)(C1)CC(N)(C3)C2,inactive,,inactive,inactive,inactive,,inactive,inactive,inactive,inactive,inactive,inactive,inactive,inactive,inactive,inactive,inactive,inactive,,inactive
O=C1c2c(O)ccc(O)c2C(=O)c2c(NCCNCCO)ccc(NCCNCCO)c21,3.55 µM (active),1.26 µM (active),3.16 µM (active),3.16 µM (active),3.16 µM (active),1 µM (active),,,5.1 µM (active),6.42 µM (active),,3.16 µM (active),,7.21 µM (active),7.21 µM (active),1.12 µM (active),6.42 µM (active),5.1 µM (active),6.42 µM (active),6.42 µM (active)
CN(C)CCOC(c1ccccc1)c1ccccc1,inactive,,inactive,inactive,,5.62 µM (active),inactive,,inactive,inactive,,,,,inactive,,,,,inactive
Nc1c2c(nc3ccccc13)CCCC2,inactive,,,inactive,inactive,,,,inactive,inactive,,inactive,,,,,,,,
O=C(c1ccc(F)cc1)C1CCN(CCn2c(=O)[nH]c3ccccc3c2=O)CC1,inactive,inactive,,,inactive,inactive,inactive,inactive,inactive,inactive,inactive,inactive,inactive,,inactive,,,,inactive,
CN(C)CCCN1c2ccccc2CCc2ccc(Cl)cc21,,,inactive,inactive,inactive,,,inactive,,inactive,inactive,inactive,,inactive,,,,inactive,,
O=C(Nc1ccc([N+](=O)[O-])cc1Cl)c1cc(Cl)ccc1O,,1.12 µM (active),,,,2.82 µM (active),,,,,,inactive,,1.9 µM (active),1.2 µM (active),1.78 µM (active),1.2 µM (active),2.13 µM (active),8.49 µM (active),0.536 µM (active)
CN1CCC(=C2c3ccccc3CC(=O)c3sccc32)CC1,,,,inactive,inactive,,inactive,10 µM (active),inactive,inactive,,,,,,inactive,,,,
COc1ccccc1OCCNCC(O)COc1cccc2[nH]c3ccccc3c12 (configuration not stated),,12.6 µM (active),,,,,,8.91 µM (active),inactive,inactive,inactive,,11.2 µM (active),,,10 µM (active),,inactive,inactive,
O=c1c(O)c(-c2ccc(O)c(O)c2)oc2cc(O)cc(O)c12,,,7.08 µM (active),,,,,,inactive,,,,,,,11.2 µM (active),,,,13.5 µM (active)
Cn1ccc2cc3c(cc21)CCN3C(=O)Nc1cccnc1,,,,,,,inactive,,,,,,,,,,,,,
CC(COc1ccccc1)N(CCCl)Cc1ccccc1 (configuration not stated),,11.2 µM (active),inactive,inactive,inactive,,inactive,,inactive,inactive,inactive,,inactive,,inactive,,,inactive,,
CN(C)C(=N)N=C(N)N,inactive,inactive,inactive,inactive,inactive,inactive,,inactive,inactive,,inactive,inactive,inactive,,,inactive,,inactive,,
Clc1ccc(C(c2ccccc2Cl)C(Cl)Cl)cc1 (configuration not stated),inactive,inactive,inactive,inactive,inactive,,inactive,inactive,inactive,inactive,inactive,inactive,inactive,,inactive,,inactive,,,

# — PubChem BioAssay (NCATS)
